Laboratory results taken from PubChem BioAssay (NCI).
This is part of a sample that, as a whole, favours compounds with a hit. Of some 79,000 tested, about 15% had one in any assay. Activity calls are given as the source filed them. Rule as the data show it: active = growth inhibition above about 70%; inactive = the rest.

Experiments:
[1] = NCI Yeast Anticancer Drug Screen. Data for the rad50 strain (AID 155);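 also: 0% = growth of vehicle-only cultures of the same strain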; settings: S. cerevisiae rad50 strain growth inhibition; at 50.0 µM; active compounds read high
How it was run: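 Compounds were tested on a yeast strain with an engineered DNA damage repair alteration; the reported value is growth inhibition normalised to vehicle treatment.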

[2] = NCI Yeast Anticancer Drug Screen. Data for the mec2-1 strain (AID 157); settings: S. cerevisiae mec2-1 strain, at 50.0 µM, active compounds read high
How it was run: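 Test agents were screened against the mec2-1 yeast strain, with defined DNA repair or cell cycle alteration. Growth was scored as inhibition against vehicle-only controls.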

[3] = NCI Yeast Anticancer Drug Screen. Data for the sgs1 mgt1 strain (AID 161);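 also: 0% = growth of cultures given vehicle only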; settings: S. cerevisiae sgs1 mgt1 strain, at 50.0 µM, active compounds read high
How it was run: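 Read-out: growth inhibition vs vehicle controls. Cells: mutant yeast strain deficient in DNA damage repair.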

[4] = NCI Yeast Anticancer Drug Screen. Data for the cln2 rad14 strain (AID 165);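 also: 0% = growth equal to vehicle treated cultures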; settings: S. cerevisiae cln2 rad14 strain, at 50.0 µM, active compounds read high
How it was run: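 Growth of compound-exposed yeast (cln2 rad14 genotype) measured and expressed as inhibition relative to vehicle.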

[5] = NCI Yeast Anticancer Drug Screen. Data for the bub3 strain (AID 167); settings: S. cerevisiae bub3 mutant strain, at 50.0 µM, active compounds read high
How it was run: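 Growth of a checkpoint-deficient yeast mutant is measured after compound exposure. Values represent inhibition relative to vehicle.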

[6] = NCI Yeast Anticancer Drug Screen. Data for the mlh1 rad18 strain (AID 175); settings: S. cerevisiae mlh1 rad18 strain growth inhibition; at 50.0 µM; active compounds read high
How it was run: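 In this whole-cell yeast screen, a strain with altered DNA damage repair is challenged with compound, and its growth is measured against matched vehicle-treated controls.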

Measured: growth inhibition

O=C(O)c1ccc(S(=O)(=O)N=Nc2c(O)[nH]c3ccccc23)cc1
inactive: [1] -6.6% | [2] -5.2% | [3] -35% | [4] -1.15% | [5] -37% | [6] -7.45%

CC(=O)NC(C)(C)C1CCC(C)CC1 (stereo unspecified)
inactive: [1] -7.95% | [2] 5.45% | [3] 1.55% | [4] 8.05% | [5] 9.65% | [6] -38.8%

Cc1nc2ccccc2c(=O)o1
inactive: [1] -12.2% | [2] 7.05% | [3] 9.85% | [4] 15.1% | [5] -5.65% | [6] -21%

CCC(=O)Oc1cccc(C)c1
inactive: [1] 13.8% | [2] -8.4% | [3] 2.05% | [4] -10.6% | [5] 4.2% | [6] -15.4%

CN/N=C(\C(=O)Nc1ccc(C)c(C)c1)C(C(=O)OC)c1nc2ccc([N+](=O)[O-])cc2[nH]c1=O (stereo unspecified)
inactive: [1] -42.9% | [2] 2.7% | [3] -19.1% | [4] 19.3% | [5] -1.25% | [6] -18.2%

COc1ccccc1-c1ccc([N+](=O)[O-])cc1[N+](=O)[O-]
inactive: [1] 18.9% | [2] -5.7% | [3] -1.9% | [4] 8.65% | [5] 22.2% | [6] 14.8%

CC(C)C(/C=C/c1ccccc1)=N\NC(=S)NN
inactive: [1] -5.25% | [2] -5.9% | [3] 17.1% | [4] 13.4% | [5] 26.6% | [6] 32.4%

CC(=O)OC1CCCC2CCCC21 (stereo unspecified)
inactive: [1] 0.2% | [2] 5.2% | [3] 1.25% | [4] -5.7% | [5] -2.35% | [6] -3.75%

CCc1cccc(OC(=O)CCl)c1
inactive: [1] 3.1% | [2] 7.5% | [3] -1.65% | [4] -24.4% | [5] -17.8% | [6] -5.1%

NC(=O)CSCC(=O)O
inactive: [1] -5.9% | [2] -6.2% | [3] 14.5% | [4] -0.15% | [5] -23.2% | [6] -14.1%

NC(=S)N/N=C\c1ncccc1OCc1cccc(N)c1
inactive: [1] 32.3% | [2] 46.9% | [3] 42% | [4] 5.6% | [5] 37.4% | [6] 29.2%

COc1ccc(Cl)cc1NC(=O)Nc1ccc(S(N)(=O)=O)cc1
inactive: [1] 9.7% | [2] 8% | [3] 4.85% | [4] 18.1% | [5] 19.1% | [6] 9.65%

C=C[C@@]1(C)CC(=O)[C@]2(O)[C@@]3(C)[C@@H](O)CCC(C)(C)[C@@H]3[C@H](O)[C@@H](OC(C)=O)[C@@]2(C)O1
inactive: [1] 0.2% | [2] -4.4% | [3] -5.75% | [4] 9.2% | [5] -4.15% | [6] -68%

O=C(O)c1ccc(Cl)c(C(=O)O)c1
inactive: [1] 13.8% | [2] 4.65% | [3] 26.7% | [4] 3.15% | [5] -11.7% | [6] 11.8%

CN(C)S(=O)(=O)c1ccc(CCc2ccc(S(=O)(=O)N(C)C)cc2)cc1
inactive: [1] 13.6% | [2] 2.65% | [3] -12.7% | [4] 5.9% | [5] 6.35% | [6] 6.2%

CCSCCNC(=O)NS(=O)(=O)c1ccc(C)cc1
inactive: [1] 4.85% | [2] -0.75% | [3] -6.45% | [4] 1.55% | [5] -11.4% | [6] 14%

NC(=O)c1cn[nH]c1N
inactive: [1] 4.05% | [2] 6.2% | [3] 14.2% | [4] -29.6% | [5] -3.4% | [6] 0.55%

CC(=O)Nc1ccc(Br)cc1C
inactive: [1] 25.1% | [2] 1.95% | [3] 2.25% | [4] -10.9% | [5] -2.4% | [6] 30.6%

Clc1ccnnc1Cl
inactive: [1] -17.7% | [2] -30.8% | [3] -43% | [4] 13.2% | [5] -37.5% | [6] -15.7%

O=[N+]([O-])c1ccc2c(ccn2C2OCC(O)C(O)C2O)c1 (stereo unspecified)
inactive: [1] 5.7% | [2] 13.6% | [3] 8.7% | [4] -3.55% | [5] 18.1% | [6] -2.7%

c1ccc(-c2cc(-c3ccccc3)nc(-c3ccccc3)c2)cc1
inactive: [1] -7.2% | [2] -4.05% | [3] 10.1% | [4] -33% | [5] 9.65% | [6] 1.6%

CCCN(CCC)C(=O)c1c(Cl)c2cccnc2n2c(C)cnc12
inactive: [1] 5.35% | [2] 19.7% | [3] 26.6% | [4] 18.7% | [5] 15.1% | [6] 31.3%

CC1=CC(=O)C(c2ccccc2)CC1 (stereo unspecified)
inactive: [1] -0.2% | [2] -5.65% | [3] 14.8% | [4] -32.7% | [5] -0.75% | [6] -5.3%

COC(=O)C(Cc1nc2ccccc2[nH]c1=O)C(NO)C(=O)Nc1c(Cl)cc([N+](=O)[O-])cc1Cl (stereo unspecified)
inactive: [1] -3.85% | [2] -7.4% | [3] 36.6% | [4] 10.2% | [5] 22.2% | [6] -1.75%

ON1c2ccccc2-c2ccccc2C1(c1ccccc1)c1ccccc1
active: [1] 95.8% | [2] 96.6% | [3] 78.7% | [5] 71.5% | [6] 97.3%
inactive: [4] 69.8%

C=CCN(CC=C)P(=O)(N(CC=C)CC=C)N(CC=C)CC=C
inactive: [1] 22.3% | [2] 8.9% | [3] 16.4% | [4] 0.15% | [5] 17.6% | [6] 21.4%

C[N+](C)(C)C12CCCC1S(=O)(=O)C2 (stereo unspecified)
inactive: [1] 4.95% | [2] 4.25% | [3] 9.3% | [4] -7.5% | [5] -7.45% | [6] 16.6%

CCOC(=O)c1ccc2c(c1)CCC(C)(C)O2
inactive: [1] -5.55% | [2] -4.8% | [3] 7.3% | [4] -13.9% | [5] 11.5% | [6] -7.15%

CCCCCC(Oc1ccc(Cl)cc1)C(=O)OCC (stereo unspecified)
inactive: [1] 22.8% | [2] 9.1% | [3] 14.9% | [4] 1.45% | [5] 15% | [6] 17.2%

NNC(=O)Sc1ccccc1
inactive: [1] -14.8% | [2] 9.65% | [3] -12.8% | [4] -31.9% | [5] -12.3% | [6] -0.45%

O/N=C1\CCCC\C1=N/O.O/N=C1\CCCC\C1=N/O.[Pt]
inactive: [1] 34.8% | [2] -0.8% | [3] 8.05% | [4] 19.3% | [5] -1.75% | [6] 8.05%

CC(=O)N1C(=O)C(C)(C2=CC(=O)c3ccccc3C2=O)c2ccc(Br)cc21 (stereo unspecified)
active: [1] 76.8% | [2] 77% | [3] 73.7% | [4] 71.8% | [5] 87%
inactive: [6] 67.2%

COc1cc2ccc1-c1cc(ccc1O)CC1c3cc4c(cc3CCN1C)Oc1c(OC)cc3c(c1O4)C(C2)N(C)CC3 (stereo unspecified)
inactive: [1] 1% | [2] -7.15% | [3] -18.5% | [4] -1.7% | [5] -6.15% | [6] 0.25%

COc1ccc(N2C(=O)C3c4[nH]c5ccccc5c4C4CC(C)(C)CC(C)(C)C4C3C2=O)cc1 (stereo unspecified)
inactive: [1] 35.9% | [2] 10.7% | [3] 13.3% | [4] -13.1% | [5] 33.1% | [6] 8.65%

O=C(O)C1C2C=CC(O2)C1C(=O)Nc1ccccc1 (stereo unspecified)
inactive: [1] 13.7% | [2] 3.5% | [3] 7.5% | [4] -1.9% | [5] -19.4% | [6] 8.3%

COC(=O)c1ccc(S(=O)(=O)O)cc1[N+](=O)[O-]
inactive: [1] 3.05% | [2] 11.9% | [3] 2.5% | [4] -11.2% | [5] 11.8% | [6] 24.4%

CSc1nc2c(c(=O)[nH]1)CC(=O)N2
inactive: [1] 0.35% | [2] -5.75% | [3] -7.25% | [4] -33.6% | [5] -12.2% | [6] -3.1%

CCOc1ccc2c(N=[N+]=[N-])cc(C)nc2c1
inactive: [1] -46.1% | [2] -11.2% | [3] -18.2% | [4] -67.8% | [5] 5.3% | [6] 5.45%

O=C(NNC(=O)c1ccccc1Br)c1ccccc1Br
inactive: [1] -18.9% | [2] -48.8% | [3] -9.6% | [4] 0.45% | [5] -25.1% | [6] -18.1%

CCCCC1(CC)COC2(CCCCC2)OC1
inactive: [1] 17.1% | [2] 37% | [3] 13.3% | [4] -22.2% | [5] 6.85% | [6] 6.95%

CC(C)C(C(=O)O)N1C(=O)c2ccccc2C1=O (stereo unspecified)
inactive: [1] -16.2% | [2] -1.5% | [3] -12.2% | [4] -31.6% | [5] -16.1% | [6] -4.15%
